Compound activity: PubChem, National Center for Advancing Translational Sciences (NCATS)
Most compounds without a hit are left out; they make up all but 4.7% or so of the library.
D1 PAM – Potentiators of Human D1 Dopamine Receptor: qHTS | hit rate 0.036% among 360,000 | D(1A) dopamine receptor (Homo sapiens), P21728 | potentiation, % at 10 µM | HEK293 TREx D1 cells, calcium flux, dopamine EC20 potentiation; in the data active = potentiation above about 30%; note: 0% is about no effect
Target sequence (P21728 whole entry, looked up): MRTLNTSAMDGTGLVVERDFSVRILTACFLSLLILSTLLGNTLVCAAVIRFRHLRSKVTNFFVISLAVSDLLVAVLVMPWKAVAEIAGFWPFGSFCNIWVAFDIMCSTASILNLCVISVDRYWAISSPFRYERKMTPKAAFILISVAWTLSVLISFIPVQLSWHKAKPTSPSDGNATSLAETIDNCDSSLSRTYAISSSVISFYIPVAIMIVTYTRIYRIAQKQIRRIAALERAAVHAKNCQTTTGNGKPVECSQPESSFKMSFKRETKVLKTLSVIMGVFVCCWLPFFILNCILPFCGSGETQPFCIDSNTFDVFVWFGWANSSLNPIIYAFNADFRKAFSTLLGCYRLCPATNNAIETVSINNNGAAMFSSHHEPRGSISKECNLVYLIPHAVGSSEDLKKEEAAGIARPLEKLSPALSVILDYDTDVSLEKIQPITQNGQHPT
D1 antag – Antagonist of Human D 1 Dopamine Receptor: qHTS; hit rate 3.2% among 360,000; activity change, negative = inhibition, % at 10 µM; HEK293 TREx D1 cells, calcium flux, dopamine EC80; hits give low values; D(1A) dopamine receptor (Homo sapiens), P21728; AID 504652, 2011; in the data active = activity change below about -30%; note: % is set by controls: 0 for no effect and ±100 for the full control effect
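Tetracycline-induced HEK293 T-REx cells with force-coupled D1 receptor were loaded with a no-wash calcium dye. Compound was added after a 10 s baseline and read kinetically for 180 s; EC80 dopamine was then added and calcium flux followed another 180 s.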
D1 agonist – Allosteric Agonists of the Human D1 Dopamine Receptor: qHTS | D(1A) dopamine receptor (Homo sapiens), P21728 | HEK293 T-REx D1 cells, calcium flux, agonist mode | activation, % at 2 µM | hit rate 1% among 360,000 | AID 504660, 2011; note: 0% is about no effect
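Inducible HEK293 T-REx D1 cells, force-coupled to calcium signalling, were plated at 4000 cells/well with tetracycline and held overnight at 30 C. After no-wash calcium dye loading, compound-evoked calcium rise over 180 s flagged agonists.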
TRHR enhancer – qHTS for Small Molecule Agonists and Allosteric Enhancers of Human TRH Receptor: Primary Screen for Enhancers; hit rate 0.66% among 360,000; TRHR cells, fluo-8 calcium fluorescence, EC20 TRH enhancement; Thyrotropin-releasing hormone receptor (Homo sapiens), P34981; enhancement, % at 2 µM; in the data active = enhancement above about 30%; note: 0% is about no effect
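TRHR-expressing cells loaded with fluo-8 calcium dye were read kinetically (ex 480/em 530) during compound addition, then stimulated with an EC20 of TRH (10 nM final). Enhancement of the Gq-mediated intracellular calcium response was scored.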
TRHR ag – qHTS for Small Molecule Agonists and Allosteric Enhancers of Human TRH Receptor: Primary Screen for Agonists | Thyrotropin-releasing hormone receptor (Homo sapiens), P34981 | TRHR cells, calcium flux fluo-8, FDSS agonist mode | activation, % at 2 µM | hit rate 0.18% among 360,000; note: 0% is about no effect
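Fluo-8-loaded TRHR cells; 10 s baseline, compound added, kinetic Ca2+ fluorescence read 1/s, agonist mode.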
* hit, by the source's call; . = not tested or not shown; ! = repeats disagree. Cut-off read from the data, not from the text of the source, unless noted: active = activation above about 30%; inactive = the rest.

SMILES	D1 PAM	D1 antag	D1 agonist	TRHR enhancer	TRHR ag
COc1ccc(NC(=O)CN(c2ccccc2C)S(C)(=O)=O)c(OC)c1	-2	7	1	31*	0
COc1ccc(N2CCN(C(=O)c3ccc4c(c3)[nH]c(=S)n3c5ccccc5nc43)CC2)cc1	-5	-32*	1	-3	0
CC(C)Cn1c(N)c(C(=O)COC(=O)c2ccc3c(c2)OCCO3)c(=O)n(C)c1=O	0	-2	5	5	1
O=C(NCCCc1nc2ccccc2n1Cc1ccccc1Cl)C1CCCCC1	4	19	-1	6	0
Cc1ccc(S(=O)(=O)NCCc2sc3nc(-c4ccccc4)nn3c2C)cc1C	-3	.	1	8	0
Cc1ccc(S(=O)(=O)N2CCN(c3nc(-c4ccc(F)cc4)nc4cc(Cl)ccc34)CC2)cc1	0	-4	1	-2	0
O=C(NC(=S)Nc1ccc(F)cc1)c1ccc2c(c1)OCCO2	-4	-3	3	33*	1
CCn1c(SCC(=O)Nc2ccc3c(c2)OCO3)nnc1-c1cnccn1	-8	-32*	0	1	0
COc1ccc(N2C(N)=NC(N)=NC2(C)C)cc1	0	-3	1	1	-1
N#Cc1nc(-c2cccc(Cl)c2)oc1N1CCC(C(N)=O)CC1	-1	-3	5	-4	0
COCCNC(=O)CSCc1c(F)cccc1Cl	-7	-44*	2	0	0
COc1ccc(-c2csc(NS(=O)(=O)c3ccc([N+](=O)[O-])cc3)n2)cc1	-11	-31*	-1	-4	0
COc1ccccc1CNS(=O)(=O)c1cc(-c2cc(C)no2)ccc1C(C)C	-6	-38*	18	4	-1
Cc1ccc(NC(=O)CSc2nc(-c3cccs3)cc(C(F)(F)F)n2)cc1C	-3	2	7	-7	-1
O=C(Nc1sc2c(c1C(=O)NCC1CCCO1)CCC2)c1cc(=O)c2ccccc2o1 (stereo not given)	12	1	-2	4	-1
O=S(=O)(NCCN1CCCC1)c1cccc2cccnc12	-1	-5	1	-1	1
O=C(CN1C(=O)c2ccccc2S1(=O)=O)N1CCOCC1	1	-34*	2	7	0
Nn1c(Cc2cccc3ccccc23)nnc1SCCOc1ccc(Br)cc1	-6	-25	11	-11	1
NC1=NC(=O)/C(=C/c2ccsc2)S1	-1	-33*	1	5	0
CCOC(=O)c1c(C)sc(-c2c(-c3cc(C)ccc3C)[nH]c3c2c(=O)n(C)c(=O)n3C)c1O	8	14	277*	-4	-1
CC(=O)CC1(O)C(=O)N(Cc2ccccc2)c2ccccc21 (stereo not given)	-13	-85*	2	-21	0
CCOC(=O)N1CCC(NC(=O)c2ccc(Cl)cc2)CC1	-2	-8	3	0	0
COc1cc(/C=N/NC(=O)c2ccc(N)cc2)ccc1OC(=O)c1cccc(C)c1	2	-41*	4	-5	0
CC(C)(C)NS(=O)(=O)c1cccc(S(=O)(=O)c2cccc(S(=O)(=O)NC(C)(C)C)c2)c1	0	-39*	5	-6	1
O=C(Nc1ccc(N2CCN(C(=O)c3ccco3)CC2)cc1)c1ccc([N+](=O)[O-])cc1Cl	-1	-6	13	-1	0
Nc1nonc1-n1nnc(C(=O)N/N=C/c2ccoc2)c1CSc1ccc(Cl)cc1	-6	-40*	0	-13	0
Cc1cccc(CSc2nc3sc(C)c(C)c3c(=O)n2Cc2ccco2)c1	-2	25	3	3	2
COc1ccc(/C=N/NC(=O)c2ccc(-n3cnnn3)cc2)cc1	12	-65*	1	11	0
